Results: PubChem BioAssay (Tox21)
Inconclusive results are not listed. Entries that show only a call come without a potency. Calls of active or inactive are those of the source. Unless noted, calls follow the shape of the dose curve; as a rule, active = well fitted curve in the direction sought with a large enough effect in the repeat runs; inconclusive = weak or mixed curves; inactive = no such curve, though single readings can be large; an effect the other way counts as inactive or inconclusive.

Columns and labels:
[1] = qHTS assay to identify small molecule antagonists of the androgen receptor (AR) signaling pathway using the MDA cell line in the presence of 0.5 nM R1881 - cell viability counter screen (AID 1259242); also: nearly all actives have a fitted effect of over 45% in size
Summary of the method: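 MDA-kb2 cells (MMTV-luciferase, AR/GR responsive) were treated with compounds plus 0.5 nM R1881 (final) for 16 hr at 37C, 0% CO2. Viability was then read in the same wells as live-cell protease fluorescence (CellTiter-Fluor, 30 min).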

[2] = biological target: Estrogen receptor (Homo sapiens) (UniProt P03372); assay: qHTS assay to identify small molecule antagonists of the estrogen receptor alpha (ER-alpha) signaling pathway using the BG1 cell line in the presence of 0.1 nM 17-beta-estradiol (AID 1259244); also: nearly all actives have a fitted effect of over 50% in size; also: potency is read from the fitted curve at half-maximal effect
Summary of the method: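 VM7Luc4E2 cells (endogenous full-length ER-alpha, 4×ERE-luciferase), kept 5 days in phenol red-free, charcoal-stripped FBS medium; 4,000 cells/well. Compounds added with 0.1 nM (final) 17beta-estradiol, 22 hr at 37C; luminescence read with ONE-Glo after 30 min.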

[3] = qHTS assay to identify small molecule HDAC inhibitors (AID 1259364); also: nearly all actives have a fitted effect of over 45% in size; also: potency is read from the fitted curve at half-maximal effect
Summary of the method: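 Wild-type HCT-116 cells, plated overnight at 37 C, exposed to compounds 2 hr at 37 C; luminogenic HDAC-Glo substrate then added 30 min at room temperature. Luminescence reports relative endogenous class I/II HDAC activity.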

[4] = qHTS assay to identify small molecule agonists of the sonic hedgehog signaling (Shh) pathway - cell viability counter screen (AID 1259366); also: nearly all actives have a fitted effect of over 50% in size; also: potency is read from the fitted curve at half-maximal effect
Summary of the method: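 Viability measured fluorometrically (CellTiter-Fluor, 1hr, 37C) in 3T3 Gli1-Luc reporter cells after 23hr compound exposure within a 24hr incubation at 37C/5% CO2.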

[5] = qHTS assay to identify small molecule antagonists of the sonic hedgehog signaling (Shh) pathway - cell viability counter screen (AID 1259367); also: nearly all actives have a fitted effect of over 55% in size; also: potency is read from the fitted curve at half-maximal effect
Summary of the method: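 Using CellTiter-Fluor, viability of Gli1-Luc reporter 3T3 cells is read by fluorescence in the wells used for the Shh luciferase assay. Treatment lasts 23 hr with conditioned medium, then reagent 1 hr at 37C.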

[6] = qHTS assay to identify small molecule agonists of the sonic hedgehog signaling (Shh) pathway (AID 1259368; calls by dose curve;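 also: NIH/3T3-derived 3T3Gli1-Luc cells carrying a stable Gli1-driven firefly luciferase reporter; series mostly up to about 92 µM; nearly all actives have a fitted effect of over 15% in size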)
Summary of the method: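 NIH/3T3-derived 3T3Gli1-Luc cells with stably integrated Gli1-driven firefly luciferase, 2,000 cells/well, compounds added after 4 hr. Incubated 24 hr at 37C, 5% CO2; luminescence read after 30 min with luciferase reagent at room temperature.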

[7] = qHTS assay to identify small molecule antagonists of the sonic hedgehog signaling (Shh) pathway (AID 1259369; calls by dose curve; also: nearly all actives have a fitted effect of over 45% in size; also: potency is read from the fitted curve at half-maximal effect)
Summary of the method: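 NIH/3T3-derived Gli1-Luc reporter cells plated 4 h, dosed with compound, then stimulated with conditioned medium for 24 h at 37 C. Firefly luciferase luminescence read after 30 min with detection reagent at room temperature.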

[8] = biological target: Estrogen receptor beta (Homo sapiens) (UniProt Q92731); assay: qHTS assay to identify small molecule agonists of the estrogen receptor beta (ER-beta) signaling pathway (AID 1259377; active = well fitted activation curve with a large enough effect in the signal ratio in the repeat runs, not every such curve was filed as active; the % refers to the signal ratio)
Summary of the method: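 A UAS-controlled beta-lactamase reporter in ER-beta-UAS-bla HEK293T cells reports receptor activation. Compounds act for 16 hr at 37C in 2% charcoal-stripped serum, and a FRET substrate is read by fluorescence after 2 hours.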

[9] = biological target: Estrogen receptor beta (Homo sapiens) (UniProt Q92731); assay: qHTS assay to identify small molecule antagonists of the estrogen receptor beta (ER-beta) signaling pathway (AID 1259378; active = well fitted inhibition curve with a large enough effect in the signal ratio in the repeat runs, not every such curve was filed as active; the % refers to the signal ratio)
Summary of the method: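 Antagonist mode: compounds added to beta-lactamase reporter HEK293T ER-beta-UAS cells stimulated with E2 (1nM final), 16 hr at 37C. LiveBLAzer B/G FRET substrate, 2 hours room temperature, fluorescence read-out.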

[10] = qHTS assay to identify small molecule agonists of the androgen receptor (AR) signaling pathway in the presence of an antagonist - cell viability counter screen (AID 1259379); also: nearly all actives have a fitted effect of over 25% in size; also: potency is read from the fitted curve at half-maximal effect
Summary of the method: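 MDA-kb2 cells (MMTV-luciferase, AR/GR), 3,000/well, 5 h attachment, then 3.0 µM nilutamide (final) and compounds at 15 concentrations. Viability by CellTiter-Fluor fluorescence after 16 h at 37 °C, 0% CO2, in the reporter wells.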

[11] = qHTS assay to identify small molecule antagonists of the estrogen receptor beta (ER-beta) signaling pathway - cell viability counter screen (AID 1259382);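 also: HEK293T cells carrying ER-beta-UAS-bla reporter stimulated with estradiol; series mostly up to about 92 µM; nearly all actives have a fitted effect of over 55% in size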
Summary of the method: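 ER-beta-UAS-bla HEK293T cells in 2% charcoal-stripped FBS medium, treated with compound plus 1 nM 17-beta-estradiol for 16 h at 37C. Viability read by CellTiter-Glo luminescence after 30 min at room temperature in the same wells.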

[12] = biological target: Estrogen receptor (Homo sapiens) (UniProt P03372); assay: qHTS assay to identify small molecule agonists of the estrogen receptor alpha (ER-alpha) signaling pathway in the presence of an antagonist (AID 1259383; calls by dose curve; also: top concentration of the series differs between compounds; nearly all actives have a fitted effect of over 15% in size)
Summary of the method: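 VM7Luc4E2 cells express endogenous full-length ER-alpha with an ERE-luciferase reporter and were hormone-deprived for 5 days. Compounds at 15 concentrations were added with 10.0nM ICI-182,780 for 22hr at 37C. Luminescence was read with ONE-Glo.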

[13] = qHTS assay to identify small molecule agonists or antagonists of the thyroid stimulating hormone receptor (TSHR) signaling pathway - wild type cell line counter screen (AID 1259384; calls by dose curve)
Summary of the method: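 Counter screen in untransfected Hek293: compounds (15-point titration, triplicate) plus phosphodiesterase inhibitor Ro20-1724 added after 18 h plating; 30 min RT. Intracellular cAMP via competitive d2/cryptate immunoassay, 1 h incubation.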

[14] = biological target: Thyrotropin receptor (Homo sapiens) (UniProt P16473); assay: qHTS assay to identify small molecule antagonists of the thyroid stimulating hormone receptor (TSHR) signaling pathway (AID 1259385; calls by dose curve; also: nearly all actives have a fitted effect of over 20% in size)
Summary of the method: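 Antagonist mode: compound-treated TSHR-expressing HEK293 cells were stimulated with 1.5 ng/mL TSH (final) in presence of Ro20-1724 for 30 min at RT. HTRF cAMP detection after 1 h; each compound tested at 15 concentrations, triplicate.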

[15] = qHTS assay to identify small molecule phospholipidosis (PLD) inducers (AID 1259344; active = well fitted curve in the direction sought with a large enough effect; an effect the other way counts as inactive or inconclusive)
Summary of the method: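 Fluorescent phospholipid staining (LipidTOX Red) measured by automated microscopy in fixed HepG2 cells after 24 h treatment; nuclei counterstained with Hoechst 33342; amiodarone as reference inducer.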

[16] = qHTS assay to identify small molecule HDAC inhibitors - cell viability counter screen (AID 1259365); also: series mostly up to about 92 µM; nearly all actives have a fitted effect of over 50% in size
Summary of the method: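 Viability readout: CellTiter-Glo luminescence. Wild-type HCT-116 cells, 2hr compound treatment following overnight attachment at 37 C.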

[17] = qHTS assay to identify small molecule agonists of the estrogen receptor beta (ER-beta) signaling pathway - cell viability counter screen (AID 1259380); also: nearly all actives have a fitted effect of over 30% in size
Summary of the method: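 ER-beta-UAS-bla HEK293T cells in medium with 2% charcoal-stripped FBS, pre-incubated 6 hr, then treated 16 hr at 37C. Cytotoxicity read in the same wells by CellTiter-Glo luminescence after 30 min at room temperature.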

[18] = biological target: Androgen receptor (Homo sapiens) (UniProt P10275); assay: qHTS assay to identify small molecule antagonists of the androgen receptor (AR) signaling pathway using the MDA cell line in the presence of 0.5 nM R1881 (AID 1259243); also: potency is read from the fitted curve at half-maximal effect; nearly all actives have a fitted effect of over 50% in size
Summary of the method: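 MDA-kb2 cells (MMTV-luciferase, responsive to AR and GR) at 3,000/well, rested 5 h at 37C, 0% CO2, then given compounds plus 0.5 nM R1881 (final) for 16 hr. Luciferase read with ONE-Glo after 30 min at room temperature.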

[19] = biological target: Androgen receptor (Homo sapiens) (UniProt P10275); assay: qHTS assay to identify small molecule agonists of the androgen receptor (AR) signaling pathway in the presence of an antagonist (AID 1259381; calls by dose curve; also: nearly all actives have a fitted effect of over 15% in size)
Summary of the method: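 MDA-kb2 cells carrying MMTV-luciferase (AR/GR responsive), 3,000 cells/well, co-treated with 3.0 uM nilutamide final. Compounds at 15 concentrations, 16 hr at 37C without CO2. Luciferase luminescence read after 30 min with ONE-Glo.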

Estrogen receptor (Homo sapiens), sequence (P03372 whole entry, looked up): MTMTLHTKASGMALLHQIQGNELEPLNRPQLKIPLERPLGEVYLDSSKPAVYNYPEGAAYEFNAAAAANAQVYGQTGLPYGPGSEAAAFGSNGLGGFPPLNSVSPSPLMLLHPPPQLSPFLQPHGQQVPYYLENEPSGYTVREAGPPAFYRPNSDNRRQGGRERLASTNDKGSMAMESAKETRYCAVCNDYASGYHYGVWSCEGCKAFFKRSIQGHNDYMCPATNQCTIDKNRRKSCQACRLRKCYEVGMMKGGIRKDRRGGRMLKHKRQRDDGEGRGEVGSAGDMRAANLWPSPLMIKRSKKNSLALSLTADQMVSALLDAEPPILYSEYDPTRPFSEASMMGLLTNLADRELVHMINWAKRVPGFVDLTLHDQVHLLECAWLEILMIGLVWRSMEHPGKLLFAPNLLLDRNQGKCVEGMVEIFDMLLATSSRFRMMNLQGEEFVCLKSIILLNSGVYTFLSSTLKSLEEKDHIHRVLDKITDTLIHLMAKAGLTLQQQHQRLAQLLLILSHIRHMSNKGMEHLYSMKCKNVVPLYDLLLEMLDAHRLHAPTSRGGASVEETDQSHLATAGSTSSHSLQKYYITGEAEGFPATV
Estrogen receptor beta (Homo sapiens), sequence (Q92731 whole entry, looked up): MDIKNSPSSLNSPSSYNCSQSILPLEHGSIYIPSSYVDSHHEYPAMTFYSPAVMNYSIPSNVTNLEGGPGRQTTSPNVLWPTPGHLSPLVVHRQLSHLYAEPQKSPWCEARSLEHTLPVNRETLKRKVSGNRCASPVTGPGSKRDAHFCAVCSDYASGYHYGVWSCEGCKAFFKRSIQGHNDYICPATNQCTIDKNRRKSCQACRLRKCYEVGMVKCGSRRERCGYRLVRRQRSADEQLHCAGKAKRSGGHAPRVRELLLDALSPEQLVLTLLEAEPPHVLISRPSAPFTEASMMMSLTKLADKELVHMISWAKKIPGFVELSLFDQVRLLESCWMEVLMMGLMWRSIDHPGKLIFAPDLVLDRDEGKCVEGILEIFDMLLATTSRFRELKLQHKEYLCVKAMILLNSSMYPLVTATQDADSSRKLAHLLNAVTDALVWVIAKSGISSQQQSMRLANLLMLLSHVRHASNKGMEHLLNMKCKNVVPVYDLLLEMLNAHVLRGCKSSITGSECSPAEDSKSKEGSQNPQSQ
Thyrotropin receptor (Homo sapiens), sequence (P16473 whole entry, looked up): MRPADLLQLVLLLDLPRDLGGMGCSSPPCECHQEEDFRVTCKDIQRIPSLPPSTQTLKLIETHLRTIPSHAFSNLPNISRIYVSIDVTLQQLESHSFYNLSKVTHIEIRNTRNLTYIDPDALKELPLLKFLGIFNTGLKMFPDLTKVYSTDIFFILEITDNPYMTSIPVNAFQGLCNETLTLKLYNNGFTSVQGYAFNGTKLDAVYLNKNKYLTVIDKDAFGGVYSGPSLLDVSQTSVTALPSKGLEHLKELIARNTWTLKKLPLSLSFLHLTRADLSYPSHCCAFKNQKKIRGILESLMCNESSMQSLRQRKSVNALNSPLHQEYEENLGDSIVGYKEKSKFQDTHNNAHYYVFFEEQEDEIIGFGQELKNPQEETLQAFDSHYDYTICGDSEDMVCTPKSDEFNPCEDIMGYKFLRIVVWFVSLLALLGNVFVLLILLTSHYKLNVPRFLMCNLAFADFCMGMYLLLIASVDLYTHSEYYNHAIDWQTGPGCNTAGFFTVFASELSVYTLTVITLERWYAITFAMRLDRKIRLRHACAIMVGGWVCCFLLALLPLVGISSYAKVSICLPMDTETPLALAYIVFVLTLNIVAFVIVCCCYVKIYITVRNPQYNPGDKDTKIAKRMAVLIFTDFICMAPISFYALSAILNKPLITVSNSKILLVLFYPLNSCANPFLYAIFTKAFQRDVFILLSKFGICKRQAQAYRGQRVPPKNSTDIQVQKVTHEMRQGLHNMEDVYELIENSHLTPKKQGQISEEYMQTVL
Androgen receptor (Homo sapiens), sequence (P10275 whole entry, looked up): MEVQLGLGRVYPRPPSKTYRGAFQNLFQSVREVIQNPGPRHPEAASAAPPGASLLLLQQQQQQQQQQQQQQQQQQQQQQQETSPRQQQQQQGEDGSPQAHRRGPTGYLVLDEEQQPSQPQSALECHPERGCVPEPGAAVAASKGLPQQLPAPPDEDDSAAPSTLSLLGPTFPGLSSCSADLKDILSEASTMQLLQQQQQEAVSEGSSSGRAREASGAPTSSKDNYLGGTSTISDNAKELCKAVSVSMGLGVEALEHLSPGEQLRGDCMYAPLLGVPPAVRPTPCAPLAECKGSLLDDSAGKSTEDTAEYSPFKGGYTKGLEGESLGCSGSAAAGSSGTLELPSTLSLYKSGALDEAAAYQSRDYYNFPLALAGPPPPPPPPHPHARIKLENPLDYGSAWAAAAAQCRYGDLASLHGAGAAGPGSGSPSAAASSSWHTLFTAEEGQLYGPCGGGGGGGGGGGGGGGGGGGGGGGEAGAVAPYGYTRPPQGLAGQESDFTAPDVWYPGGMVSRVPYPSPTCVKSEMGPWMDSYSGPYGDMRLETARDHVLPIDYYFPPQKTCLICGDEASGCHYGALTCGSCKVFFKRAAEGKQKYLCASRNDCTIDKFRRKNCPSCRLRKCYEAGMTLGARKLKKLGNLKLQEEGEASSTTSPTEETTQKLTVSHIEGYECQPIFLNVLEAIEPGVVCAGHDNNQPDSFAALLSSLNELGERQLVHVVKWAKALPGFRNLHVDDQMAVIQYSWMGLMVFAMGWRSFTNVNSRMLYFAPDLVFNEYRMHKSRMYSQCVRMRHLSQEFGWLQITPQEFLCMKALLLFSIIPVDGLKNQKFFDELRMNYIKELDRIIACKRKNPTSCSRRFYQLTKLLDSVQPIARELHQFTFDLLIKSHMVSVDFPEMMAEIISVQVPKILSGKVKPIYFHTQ

Row | Structure (SMILES) | Potency [1] | Potency [2] | Potency [3] | Potency [4] | Potency [5] | Potency [6] | Potency [7] | Potency [8] | Potency [9] | Potency [10] | Potency [11] | Potency [12] | Potency [13] | Potency [14] | Potency [15] | Potency [16] | Potency [17] | Potency [18] | Potency [19]
1 | O=CNNC=O | inactive | inactive | inactive | inactive | inactive | inactive | inactive | inactive | inactive | inactive | inactive | inactive | inactive | inactive | – | – | – | – | –
2 | CC[C@H]1OC(=O)[C@H](C)[C@@H](O[C@H]2C[C@@](C)(OC)[C@@H](O)[C@H](C)O2)[C@H](C)[C@@H](O[C@@H]2O[C@H](C)C[C@H](N(C)C)[C@H]2O)[C@](C)(O)C[C@@H](C)C(=O)[C@H](C)[C@@H](O)[C@]1(C)O | inactive | – | inactive | – | inactive | inactive | inactive | inactive | inactive | – | inactive | – | inactive | inactive | inactive | inactive | – | – | –
3 | CCNc1nc(N)nc(Cl)n1 | inactive | – | inactive | inactive | inactive | – | inactive | inactive | inactive | inactive | inactive | – | inactive | inactive | – | – | inactive | – | –
4 | O=C(O)CO | inactive | inactive | inactive | inactive | inactive | – | inactive | inactive | inactive | inactive | inactive | inactive | inactive | inactive | – | inactive | inactive | – | –
5 | Oc1ccc2c(c1)Cc1ccccc1-2 | inactive | inactive | inactive | – | inactive | inactive | – | – | – | inactive | inactive | – | inactive | – | – | inactive | – | – | –
6 | CC1=C2[C@@H]([C@H](C)CC[C@H]2/C=C(\C)C(=O)O)[C@H](O)C1 | inactive | inactive | inactive | inactive | inactive | inactive | – | inactive | inactive | – | inactive | inactive | inactive | inactive | – | – | inactive | – | –
7 | O=C1OC(=O)c2c(Br)c(Br)c(Br)c(Br)c21 | inactive | – | inactive | inactive | inactive | inactive | inactive | inactive | inactive | inactive | inactive | – | inactive | – | – | inactive | – | – | –
8 | Nc1ccc(N=Nc2ccc(N)cc2)cc1 | inactive | inactive | 12.2 µM (active) | – | – | inactive | – | – | – | 27.3 µM (active) | – | inactive | inactive | inactive | – | inactive | – | – | –
9 | CCN(Cc1cccc(S(=O)(=O)O)c1)c1ccc(C(=C2C=CC(=[N+](CC)Cc3cccc(S(=O)(=O)O)c3)C=C2)c2ccccc2S(=O)(=O)[O-])cc1 | – | 12.2 µM (active) | 6.14 µM (active) | 27.4 µM (active) | 17.3 µM (active) | inactive | 3.08 µM (active) | inactive | inactive | 17.3 µM (active) | – | inactive | – | – | – | – | – | – | –
10 | CCN(CC)C(=O)/C(C#N)=C/c1cc(O)c(O)c([N+](=O)[O-])c1 | – | inactive | – | – | – | inactive | inactive | inactive | – | 23.7 µM (active) | inactive | inactive | inactive | inactive | inactive | inactive | inactive | 23.7 µM (active) | inactive
